# Measured values reported in PubChem BioAssay (NCI).
# About 79,000 compounds went through this panel and 15% of them were active in at least one assay; those are over-represented in the sample as a whole. A number with no mark means an inactive call. The source made the active and inactive calls. Rule as the data show it: active = growth inhibition above about 70%; inactive = the rest.
# Columns and labels:
# [1] = NCI Yeast Anticancer Drug Screen. Data for the rad52 strain (AID 147);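 also: 0% = growth of vehicle-treated control cultures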; settings: S. cerevisiae rad52 mutant growth inhibition, stronger effect = higher value
# Summary of the method: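 Read-out: growth inhibition versus vehicle-treated controls. Cells were a DNA repair-deficient yeast strain treated with compounds.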
# [2] = NCI Yeast Anticancer Drug Screen. Data for the wt1 strain (AID 149);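 also: 0% = growth of vehicle-treated wt1 cultures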; settings: S. cerevisiae wt1 strain (SPY 50644) growth inhibition, stronger effect = higher value
# Summary of the method: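 Measured: growth of wt1 yeast under compound versus vehicle treatment, reported as inhibition.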
# [3] = NCI Yeast Anticancer Drug Screen. Data for the rad50EPP+ strain (AID 151);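 also: 0% = growth of vehicle-treated control cultures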; settings: S. cerevisiae rad50 mutant strain, stronger effect = higher value
# Summary of the method: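 Growth inhibition read against vehicle controls in rad50EPP+ yeast, a strain altered in DNA damage repair, after compound exposure.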
# [4] = NCI Yeast Anticancer Drug Screen. Data for the mgt1 strain (AID 153); settings: S. cerevisiae mgt1 mutant growth inhibition, stronger effect = higher value
# Summary of the method: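 mgt1 yeast grown with test compound; read-out is growth inhibition versus vehicle-treated cultures.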
# [5] = NCI Yeast Anticancer Drug Screen. Data for the rad50 strain (AID 155);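 also: 0% = growth of vehicle-only cultures of the same strain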; settings: S. cerevisiae rad50 strain growth inhibition, stronger effect = higher value
# Summary of the method: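 Growth of the mutant yeast was measured after compound exposure and referenced to vehicle-treated cultures.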
# [6] = NCI Yeast Anticancer Drug Screen. Data for the mec2-1 strain (AID 157); settings: S. cerevisiae mec2-1 strain, stronger effect = higher value
# Summary of the method: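 Yeast mec2-1 mutant treated with compound. Readout: growth inhibition vs vehicle controls.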
# [7] = NCI Yeast Anticancer Drug Screen. Data for the rad14 strain (AID 159);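 also: 0% = growth of vehicle-treated control cultures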; settings: S. cerevisiae rad14 strain growth inhibition, stronger effect = higher value
# Summary of the method: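 Here, inhibition of yeast growth was measured after compound exposure, using a strain with a genetic defect in DNA damage repair and vehicle-treated cultures as the reference.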
# [8] = NCI Yeast Anticancer Drug Screen. Data for the sgs1 mgt1 strain (AID 161);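 also: 0% = growth of cultures given vehicle only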; settings: S. cerevisiae sgs1 mgt1 strain, stronger effect = higher value
# Summary of the method: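 Genetically altered yeast, compound exposure, growth inhibition relative to vehicle.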
# [9] = NCI Yeast Anticancer Drug Screen. Data for the CLN2oe strain (AID 163);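 also: 0% = growth of vehicle-only control cultures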; settings: S. cerevisiae CLN2oe strain, stronger effect = higher value
# Summary of the method: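 Read-out: yeast growth inhibition, expressed relative to vehicle-only controls. The strain bears an engineered cell-cycle alteration.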
# [10] = NCI Yeast Anticancer Drug Screen. Data for the cln2 rad14 strain (AID 165);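 also: 0% = growth equal to vehicle treated cultures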; settings: S. cerevisiae cln2 rad14 strain, stronger effect = higher value
# Summary of the method: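 cln2 rad14 yeast strain; compound exposure; growth inhibition read vs vehicle controls.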
# [11] = NCI Yeast Anticancer Drug Screen. Data for the bub3 strain (AID 167); settings: S. cerevisiae bub3 mutant strain, stronger effect = higher value
# Summary of the method: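 Whole-cell yeast assay. The mutant strain was incubated with compounds, and growth inhibition was determined by comparison with vehicle-treated cells.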
# [12] = NCI Yeast Anticancer Drug Screen. Data for the mlh1 strain (AID 171);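 also: 0% = growth of vehicle-treated control cultures of the same strain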; settings: S. cerevisiae mlh1 strain growth inhibition, stronger effect = higher value
# Summary of the method: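 Read-out: growth inhibition versus vehicle controls. Strain: engineered yeast with a defined DNA repair or cell cycle defect, compound-treated.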
# [13] = NCI Yeast Anticancer Drug Screen. Data for the sgs1 strain (AID 173);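 also: 0% = growth of vehicle-only control cultures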; settings: S. cerevisiae sgs1 mutant, stronger effect = higher value
# Summary of the method: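 Read-out: yeast growth inhibition relative to vehicle controls, following compound exposure of a strain with a defined DNA repair/cell cycle alteration.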
# [14] = NCI Yeast Anticancer Drug Screen. Data for the mlh1 rad18 strain (AID 175); settings: S. cerevisiae mlh1 rad18 strain growth inhibition, stronger effect = higher value
# Summary of the method: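 Yeast w/ defined DNA-repair lesions; compound exposure; growth vs vehicle controls → % inhibition.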
# [15] = NCI Yeast Anticancer Drug Screen. Data for the rad18 strain (AID 177); settings: S. cerevisiae rad18 mutant growth inhibition, stronger effect = higher value
# Summary of the method: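 Readout: growth inhibition vs vehicle controls. Cells: genetically altered yeast strain, DNA repair defect.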
# [16] = at 5.0 µM (retest, dose inferred, filed as 0.5)
# [17] = at 50.0 µM (retest, dose inferred, filed as 5.0)
smiles,measurement,setting,value
CC[PH+](CC)CC.CC[PH+](CC)CC.[Au],growth inhibition,[1]; at 1.2 µM,16%
same,growth inhibition,[1]; at 3.7 µM,21%
same,growth inhibition,[1]; at 11.0 µM,33%
same,growth inhibition,[1]; at 33.0 µM,80% (active)
same,growth inhibition,[1]; at 100.0 µM,99% (active)
same,growth inhibition,[2]; at 1.2 µM,6%
same,growth inhibition,[2]; at 3.7 µM,30%
same,growth inhibition,[2]; at 11.0 µM,36%
same,growth inhibition,[2]; at 33.0 µM,43%
same,growth inhibition,[2]; at 100.0 µM,98% (active)
same,growth inhibition,[3]; at 1.2 µM,27%
same,growth inhibition,[3]; at 3.7 µM,39%
same,growth inhibition,[3]; at 11.0 µM,40%
same,growth inhibition,[3]; at 33.0 µM,60%
same,growth inhibition,[3]; at 100.0 µM,97% (active)
same,growth inhibition,[4]; at 1.2 µM,16%
same,growth inhibition,[4]; at 3.7 µM,21%
same,growth inhibition,[4]; at 11.0 µM,28%
same,growth inhibition,[4]; at 33.0 µM,46%
same,growth inhibition,[4]; at 100.0 µM,98% (active)
same,growth inhibition,[5]; at 1.2 µM,24%
same,growth inhibition,[5]; at 3.7 µM,39%
same,growth inhibition,[5]; [16],22%
same,growth inhibition,[5]; at 11.0 µM,50%
same,growth inhibition,[5]; at 33.0 µM,92% (active)
same,growth inhibition,[5]; [17],95% (active)
same,growth inhibition,[5]; at 50.0 µM,89.2% (active)
same,growth inhibition,[5]; at 100.0 µM,99% (active)
same,growth inhibition,[6]; at 1.2 µM,14%
same,growth inhibition,[6]; at 3.7 µM,24%
same,growth inhibition,[6]; [16],52%
same,growth inhibition,[6]; at 11.0 µM,55%
same,growth inhibition,[6]; at 33.0 µM,90% (active)
same,growth inhibition,[6]; [17],99% (active)
same,growth inhibition,[6]; at 50.0 µM,94.2% (active)
same,growth inhibition,[6]; at 100.0 µM,98% (active)
same,growth inhibition,[7]; at 1.2 µM,15%
same,growth inhibition,[7]; at 3.7 µM,30%
same,growth inhibition,[7]; at 11.0 µM,34%
same,growth inhibition,[7]; at 33.0 µM,86% (active)
same,growth inhibition,[7]; at 100.0 µM,99% (active)
same,growth inhibition,[8]; [16],-11%
same,growth inhibition,[8]; [17],94% (active)
same,growth inhibition,[8]; at 50.0 µM,89.4% (active)
same,growth inhibition,[9]; at 1.2 µM,2%
same,growth inhibition,[9]; at 3.7 µM,20%
same,growth inhibition,[9]; at 11.0 µM,23%
same,growth inhibition,[9]; at 33.0 µM,54%
same,growth inhibition,[9]; at 100.0 µM,97% (active)
same,growth inhibition,[10]; [16],27%
same,growth inhibition,[10]; [17],93% (active)
same,growth inhibition,[10]; at 50.0 µM,89.2% (active)
same,growth inhibition,[11]; at 1.2 µM,8%
same,growth inhibition,[11]; at 3.7 µM,16%
same,growth inhibition,[11]; [16],-25%
same,growth inhibition,[11]; at 11.0 µM,21%
same,growth inhibition,[11]; at 33.0 µM,79% (active)
same,growth inhibition,[11]; [17],97% (active)
same,growth inhibition,[11]; at 50.0 µM,89.3% (active)
same,growth inhibition,[11]; at 100.0 µM,98% (active)
same,growth inhibition,[12]; at 1.2 µM,30%
same,growth inhibition,[12]; at 3.7 µM,49%
same,growth inhibition,[12]; at 11.0 µM,41%
same,growth inhibition,[12]; at 33.0 µM,54%
same,growth inhibition,[12]; at 100.0 µM,99% (active)
same,growth inhibition,[13]; at 1.2 µM,28%
same,growth inhibition,[13]; at 3.7 µM,39%
same,growth inhibition,[13]; at 11.0 µM,41%
same,growth inhibition,[13]; at 33.0 µM,90% (active)
same,growth inhibition,[13]; at 100.0 µM,99% (active)
same,growth inhibition,[14]; [16],34%
same,growth inhibition,[14]; [17],98% (active)
same,growth inhibition,[14]; at 50.0 µM,89% (active)
same,growth inhibition,[15]; at 1.2 µM,12%
same,growth inhibition,[15]; at 3.7 µM,16%
same,growth inhibition,[15]; at 11.0 µM,32%
same,growth inhibition,[15]; at 33.0 µM,92% (active)
same,growth inhibition,[15]; at 100.0 µM,98% (active)
Cc1ccc2c(c1)C1(C)c3cc(C)ccc3SP1S2 (stereo not drawn),growth inhibition,[1]; at 1.2 µM,20%
same,growth inhibition,[1]; at 3.7 µM,22%
same,growth inhibition,[1]; at 11.0 µM,20%
same,growth inhibition,[1]; at 33.0 µM,51%
same,growth inhibition,[1]; at 100.0 µM,55%
same,growth inhibition,[2]; at 1.2 µM,19%
same,growth inhibition,[2]; at 3.7 µM,9%
same,growth inhibition,[2]; at 11.0 µM,25%
same,growth inhibition,[2]; at 33.0 µM,26%
same,growth inhibition,[2]; at 100.0 µM,36%
same,growth inhibition,[3]; at 1.2 µM,4%
same,growth inhibition,[3]; at 3.7 µM,7%
same,growth inhibition,[3]; at 11.0 µM,17%
same,growth inhibition,[3]; at 33.0 µM,47%
same,growth inhibition,[3]; at 100.0 µM,50%
same,growth inhibition,[4]; at 1.2 µM,10%
same,growth inhibition,[4]; at 3.7 µM,3%
same,growth inhibition,[4]; at 11.0 µM,9%
same,growth inhibition,[4]; at 33.0 µM,37%
same,growth inhibition,[4]; at 100.0 µM,43%
same,growth inhibition,[5]; at 1.2 µM,17%
same,growth inhibition,[5]; at 3.7 µM,11%
same,growth inhibition,[5]; [16],-4%
same,growth inhibition,[5]; at 11.0 µM,18%
same,growth inhibition,[5]; at 33.0 µM,39%
same,growth inhibition,[5]; [17],51%
same,growth inhibition,[5]; at 50.0 µM,71.7% (active)
same,growth inhibition,[5]; at 100.0 µM,54%
same,growth inhibition,[6]; at 1.2 µM,11%
same,growth inhibition,[6]; at 3.7 µM,21%
